PubChem BioAssay (EPA / NIEHS)
Inconclusive results are not listed. The source made the active and inactive calls. The calls were made as follows, unless noted: active = hit-call score of the fitted dose curve at least 0.9, where 1 is the maximum; inconclusive = response in the unintended direction; inactive = score below 0.9.

Legend:
[1] = ATG_TCF_b_cat_CIS: Attagene CIS-FACTORIAL HepG2 Assay for human T-Cell-Factor with beta-catenin (TCF/b-cat) (AID 2282965; active = hit-call score of the fitted dose curve at least 0.9, where 1 is the maximum; inactive = score below 0.9); conditions: HepG2 TCF/beta-catenin cis-reporter transcription, actives raise or lower the signal
In short: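 Cells of the HepG2 line carry transiently transfected reporter units whose promoters respond to endogenous factors. Twenty-four hours post-dosing, reporter mRNA induction is measured by fluorescent RT-PCR and capillary electrophoresis, with DMSO as baseline.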

[2] = ATG_TAL_CIS: Attagene CIS-FACTORIAL HepG2 Assay for human TAL Basal Promoter (AID 2282966; active = hit-call score of the fitted dose curve at least 0.9, where 1 is the maximum; inactive = score below 0.9;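 also: background control endpoint measuring basal TAL promoter reporter mRNA not a specific factor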); conditions: HepG2 Attagene cis-factorial TAL promoter reporter; actives raise or lower the signal
In short: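 RT-PCR plus capillary electrophoresis quantifies reporter mRNA induction in transiently transfected HepG2 cells after 24 h chemical treatment. DMSO serves as negative control and baseline for bidirectional fitting.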

[3] = ATG_TGFb_CIS: Attagene CIS-FACTORIAL HepG2 Assay for human Transforming Growth Factor (TGF) (AID 2282967; active = hit-call score of the fitted dose curve at least 0.9, where 1 is the maximum; inactive = score below 0.9); conditions: HepG2 Attagene CIS TGFb reporter, mRNA transcription; actives raise or lower the signal
In short: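 Transient MRTU transfection of HepG2 (FuGene 6). Dose 24 h. TriZol RNA, oligo(dT) RT, PCR, 6-FAM primer extension, HpaI cut, CE. Bidirectional fit, DMSO = baseline.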

[4] = ATG_VDRE_CIS: Attagene CIS-FACTORIAL HepG2 Assay for human Vitamin D Receptor Element (VDRE) (AID 2282968; active = hit-call score of the fitted dose curve at least 0.9, where 1 is the maximum; inactive = score below 0.9); conditions: HepG2 VDRE cis-reporter transcription, actives raise or lower the signal
In short: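 Cell-based multiplexed reporter format in human liver HepG2 cells, 24 h post-dose. Fluorescence from capillary electrophoresis of reporter cDNA gives the signal, with DMSO as negative control and baseline.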

[5] = target: Nuclear receptor subfamily 1 group I member 3 (Homo sapiens) (UniProt Q14994); experiment: ATG_CAR_TRANS: Attagene TRANS-FACTORIAL HepG2 Assay for human Constitutive Androstane Receptor (CAR) (AID 2282969); conditions: HepG2 Attagene TRANS-FACTORIAL CAR reporter;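 also: activators raise reporter mRNA above DMSO so AC50 marks induction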
In short: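 HepG2 cells transiently transfected with GAL4-UAS reporter units; TRANS format reads activity of exogenous chimeric NR-Gal4 protein. After 24 h dosing, reporter mRNA quantified by RT-PCR, 6-FAM labelling and capillary electrophoresis; gain of signal fitted against DMSO.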

[6] = target: X-box-binding protein 1 (Homo sapiens) (UniProt P17861); experiment: ATG_Xbp1_CIS: Attagene CIS-FACTORIAL HepG2 Assay for human X-box Binding Protein 1 (XBP1) (AID 2282972; active = hit-call score of the fitted dose curve at least 0.9, where 1 is the maximum; inactive = score below 0.9); conditions: HepG2 XBP1 cis-element reporter, Attagene multiplex; actives raise or lower the signal
In short: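 Fluorescence-labelled cDNA fragments from reporter transcripts, separated by capillary electrophoresis, give the signal. Source: HepG2 cells transfected with promoter-driven reporter units, harvested 24 h post-dose. DMSO served as reference for bidirectional curve fitting.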

[7] = ATG_GAL4_TRANS: Attagene TRANS-FACTORIAL HepG2 Assay for GAL4 (Internal Marker) (AID 2282976); conditions: HepG2 Attagene TRANS GAL4 internal marker reporter
In short: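 In transfected human HepG2 liver cells dosed 24 h, GAL4 reporter mRNA serves as a baseline marker. Detection by RT-PCR with fluorescent capillary electrophoresis, activity fitted upward relative to DMSO.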

[8] = target: Estrogen-related receptor gamma (Homo sapiens) (UniProt P62508); experiment: ATG_ERRg_TRANS: Attagene TRANS-FACTORIAL HepG2 Assay for human Estrogen-Related Receptor gamma (ERRg) (AID 2282977); conditions: HepG2 Attagene TRANS reporter, ERRg transactivation;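 also: hits increase reporter signal over DMSO so potencies reflect activators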
In short: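 HepG2 cells transiently transfected with multiplexed GAL4-UAS reporter units and chimeric NR-Gal4 constructs were exposed to test chemicals for 24 h. Reporter mRNA was measured by RT-PCR, 6-FAM primer extension, HpaI digestion and capillary electrophoresis; gain-of-signal versus DMSO.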

[9] = target: Bile acid receptor (Homo sapiens) (UniProt Q96RI1); experiment: ATG_FXR_TRANS: Attagene TRANS-FACTORIAL HepG2 Assay for Farnesoid X Receptor (FXR) (AID 2282979); conditions: HepG2 Attagene TRANS FXR-GAL4 reporter transcription;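 also: hits raise reporter mRNA above DMSO so AC50 marks FXR activation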
In short: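 Reporter transcripts from transfected HepG2 cells were measured 24 h after dosing, using RT-PCR with capillary electrophoresis of 6-FAM-labelled fragments. The read-out reflects activity of exogenous FXR-Gal4 chimera on GAL4-UAS units, with induction relative to DMSO.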

[10] = target: Oxysterols receptor LXR-alpha (Homo sapiens) (UniProt Q13133); experiment: ATG_LXRa_TRANS: Attagene TRANS-FACTORIAL HepG2 Assay for human Liver X Receptor alpha (LXRa) (AID 2282980); conditions: HepG2 Attagene TRANS reporter, LXRa transactivation
In short: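 Chemical-induced reporter mRNA measured by RT-PCR with fluorescent labelling and capillary electrophoresis after 24 h dosing of transiently transfected HepG2 cells expressing exogenous NR-Gal4 chimeras; increases scored against DMSO baseline.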

[11] = target: Oxysterols receptor LXR-beta (Homo sapiens) (UniProt P55055); experiment: ATG_LXRb_TRANS: Attagene TRANS-FACTORIAL HepG2 Assay for human Liver X Receptor beta (LXRb) (AID 2282981); conditions: HepG2 Attagene TRANS GAL4-LXRb reporter, mRNA
In short: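 Gain-of-signal mRNA reporter endpoint, DMSO as negative control. Transiently transfected HepG2 cells carrying the NR-Gal4 chimera and GAL4-UAS reporter units were treated 24 h; transcripts quantified by RT-PCR and capillary electrophoresis fluorescence.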

[12] = target: Hepatocyte nuclear factor 4-alpha (Homo sapiens) (UniProt P41235); experiment: ATG_HNF4a_TRANS: Attagene TRANS-FACTORIAL HepG2 Assay for human Hepatocyte Nuclear Factor 4 alpha (HNF4a) (AID 2282982); conditions: HepG2 HNF4a transactivation reporter, mRNA readout
In short: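 Gain-of-signal mRNA induction, relative to DMSO vehicle, was read after 24 h compound treatment of HepG2 cells bearing transfected GAL4-UAS reporters. Detection used RT-PCR, 6-FAM primer extension and capillary electrophoresis.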

[13] = ATG_M_32_TRANS: Attagene TRANS-FACTORIAL HepG2 Assay for M32 Transcription Factor (Internal Marker) (AID 2282984); conditions: HepG2 Attagene TRANS M32 internal marker reporter;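 also: transcript level of a background control reporter unit measured by RT-PCR and capillary electrophoresis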
In short: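 Capillary electrophoresis of 6-FAM-labelled reporter fragments gives the signal; data fitted for gain over DMSO negative control. Source: HepG2 cells bearing transient multiple reporter transcription units, 24 h exposure.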

[14] = target: Nuclear receptor subfamily 4 group A member 2 (Homo sapiens) (UniProt P43354); experiment: ATG_NURR1_TRANS: Attagene TRANS-FACTORIAL HepG2 Assay for human Nuclear Receptor Related Protein 1 (NURR1) (AID 2282985); conditions: HepG2 Attagene TRANS reporter, mRNA readout
In short: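 HepG2 / transient MRTU transfection / 24 h compound exposure / RT-PCR + CE fluorescence of reporter mRNA / gain-of-signal vs DMSO.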

[15] = target: Transcriptional activator Myb (Homo sapiens) (UniProt P10242); experiment: ATG_Myb_CIS: Attagene CIS-FACTORIAL HepG2 Assay for human Myeloblastosis (Myb) Proto-Oncogene Transcription Factor (AID 2282986; active = hit-call score of the fitted dose curve at least 0.9, where 1 is the maximum; inactive = score below 0.9); conditions: HepG2 Attagene CIS-FACTORIAL Myb reporter transcription; actives raise or lower the signal
In short: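 HepG2 cells were transiently transfected with cis-regulated multiple reporter transcription units reflecting endogenous Myb activity, then exposed to compound for 24 hours. Reporter mRNA was measured by RT-PCR with capillary electrophoresis; bidirectional fitting versus DMSO baseline.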

[16] = target: Estrogen receptor (Homo sapiens) (UniProt P03372); experiment: ATG_ERa_TRANS: Attagene TRANS-FACTORIAL HepG2 Assay for human Estrogen Receptor alpha (ERa) (AID 2282970); conditions: HepG2 Attagene TRANS ERa GAL4 reporter, mRNA
In short: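 Cells: HepG2, transiently transfected. Construct: GAL4-UAS reporter units regulated by exogenous NR-Gal4 chimeras. Time: 24 h. Detection: reporter mRNA by RT-PCR, capillary electrophoresis, fluorescence. Baseline: DMSO, upward fitting.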

[17] = target: Steroid hormone receptor ERR1 (Homo sapiens) (UniProt P11474); experiment: ATG_ERRa_TRANS: Attagene TRANS-FACTORIAL HepG2 Assay for human Estrogen-Related Receptor alpha (ERRa) (AID 2282971); conditions: HepG2 Attagene TRANS reporter, ERRa transactivation
In short: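 Reporter transcripts from ERRa-Gal4 chimera activity measured in transiently transfected human HepG2 cells 24 hours after dosing, using RT-PCR with 6-FAM primer extension, HpaI digestion and capillary electrophoresis; DMSO is baseline.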

[18] = target: Glucocorticoid receptor (Homo sapiens) (UniProt P04150); experiment: ATG_GR_TRANS: Attagene TRANS-FACTORIAL HepG2 Assay for human Glucocorticoid Receptor (GR) (AID 2282978); conditions: HepG2 Attagene TRANS GR reporter, mRNA transcription;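 also: activators score as hits since higher reporter transcript over DMSO is fitted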
In short: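 HepG2 cells transiently transfected with multiplexed reporter units in which chimeric NR-GAL4 proteins drive GAL4-UAS reporters; 24 h compound exposure. Reporter mRNA measured by RT-PCR, 6-FAM labelling, HpaI digestion and capillary electrophoresis; gain-of-signal fitted versus DMSO.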

[19] = ATG_M_19_TRANS: Attagene TRANS-FACTORIAL HepG2 Assay for M19 Transcription Factor (Internal Marker) (AID 2282974); conditions: HepG2 Attagene TRANS-FACTORIAL M19 internal marker reporter
In short: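 HepG2 cells transiently transfected with multiple GAL4-UAS reporter transcription units were exposed to chemicals for 24 h. Reporter mRNA was read by RT-PCR, 6-FAM primer extension, HpaI digestion and capillary electrophoresis; gain of signal fitted relative to DMSO.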

[20] = ATG_M_06_TRANS: Attagene TRANS-FACTORIAL HepG2 Assay for M06 Transcription Factor (Internal Marker) (AID 2282983); conditions: HepG2 Attagene TRANS M06 internal marker reporter
In short: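 Cells: HepG2, transient multi-reporter transfection. Exposure: 24 h. Detection: RT-PCR, 6-FAM labelling, HpaI digestion (2 h, 37 °C), capillary electrophoresis. Baseline: DMSO.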

Measured: AC50

Sequence of Nuclear receptor subfamily 4 group A member 2 (Homo sapiens) (P43354 whole entry, looked up): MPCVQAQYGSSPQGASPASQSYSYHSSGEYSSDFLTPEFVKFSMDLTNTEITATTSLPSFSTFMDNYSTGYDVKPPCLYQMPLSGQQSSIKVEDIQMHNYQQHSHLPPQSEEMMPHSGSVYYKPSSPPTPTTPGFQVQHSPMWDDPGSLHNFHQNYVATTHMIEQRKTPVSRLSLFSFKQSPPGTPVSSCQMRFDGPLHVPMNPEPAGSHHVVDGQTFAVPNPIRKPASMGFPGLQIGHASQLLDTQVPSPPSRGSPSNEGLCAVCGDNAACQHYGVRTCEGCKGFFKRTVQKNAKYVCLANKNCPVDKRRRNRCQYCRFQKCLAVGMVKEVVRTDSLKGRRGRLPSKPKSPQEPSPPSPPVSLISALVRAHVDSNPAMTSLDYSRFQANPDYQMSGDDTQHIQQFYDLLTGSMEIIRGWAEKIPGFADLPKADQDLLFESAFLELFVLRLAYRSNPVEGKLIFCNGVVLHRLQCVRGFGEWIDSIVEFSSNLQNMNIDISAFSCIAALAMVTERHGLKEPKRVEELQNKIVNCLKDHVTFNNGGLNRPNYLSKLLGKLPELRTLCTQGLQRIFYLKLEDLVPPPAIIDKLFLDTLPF
Sequence of Estrogen receptor (Homo sapiens) (P03372 whole entry, looked up, the tested form may be a part): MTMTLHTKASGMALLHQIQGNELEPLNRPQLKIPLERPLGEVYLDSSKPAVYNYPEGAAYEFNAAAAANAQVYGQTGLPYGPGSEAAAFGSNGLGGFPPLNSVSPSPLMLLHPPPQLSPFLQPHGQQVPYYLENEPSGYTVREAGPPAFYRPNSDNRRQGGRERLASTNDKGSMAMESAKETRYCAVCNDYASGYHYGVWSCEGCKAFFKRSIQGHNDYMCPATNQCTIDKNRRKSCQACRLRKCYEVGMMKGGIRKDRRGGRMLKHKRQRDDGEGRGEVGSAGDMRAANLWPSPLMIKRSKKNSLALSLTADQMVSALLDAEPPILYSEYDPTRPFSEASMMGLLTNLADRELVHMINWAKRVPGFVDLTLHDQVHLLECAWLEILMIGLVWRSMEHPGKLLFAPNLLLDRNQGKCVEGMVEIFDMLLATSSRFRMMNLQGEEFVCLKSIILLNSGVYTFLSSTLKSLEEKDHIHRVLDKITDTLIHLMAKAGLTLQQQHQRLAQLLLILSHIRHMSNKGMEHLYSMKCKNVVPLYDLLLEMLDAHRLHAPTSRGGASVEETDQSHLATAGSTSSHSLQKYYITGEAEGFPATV
Sequence of Nuclear receptor subfamily 1 group I member 3 (Homo sapiens) (Q14994 whole entry, looked up, the tested form may be a part): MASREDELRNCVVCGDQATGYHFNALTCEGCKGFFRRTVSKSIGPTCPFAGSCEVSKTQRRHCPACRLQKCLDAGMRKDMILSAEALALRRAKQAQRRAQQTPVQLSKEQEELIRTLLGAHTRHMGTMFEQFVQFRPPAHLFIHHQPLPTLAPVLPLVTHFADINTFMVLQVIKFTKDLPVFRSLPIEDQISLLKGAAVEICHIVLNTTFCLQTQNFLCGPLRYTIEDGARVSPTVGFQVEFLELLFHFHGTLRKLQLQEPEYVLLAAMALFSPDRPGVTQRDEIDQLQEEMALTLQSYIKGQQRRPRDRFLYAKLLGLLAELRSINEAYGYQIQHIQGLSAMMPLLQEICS
Sequence of Hepatocyte nuclear factor 4-alpha (Homo sapiens) (P41235 whole entry, looked up, the tested form may be a part): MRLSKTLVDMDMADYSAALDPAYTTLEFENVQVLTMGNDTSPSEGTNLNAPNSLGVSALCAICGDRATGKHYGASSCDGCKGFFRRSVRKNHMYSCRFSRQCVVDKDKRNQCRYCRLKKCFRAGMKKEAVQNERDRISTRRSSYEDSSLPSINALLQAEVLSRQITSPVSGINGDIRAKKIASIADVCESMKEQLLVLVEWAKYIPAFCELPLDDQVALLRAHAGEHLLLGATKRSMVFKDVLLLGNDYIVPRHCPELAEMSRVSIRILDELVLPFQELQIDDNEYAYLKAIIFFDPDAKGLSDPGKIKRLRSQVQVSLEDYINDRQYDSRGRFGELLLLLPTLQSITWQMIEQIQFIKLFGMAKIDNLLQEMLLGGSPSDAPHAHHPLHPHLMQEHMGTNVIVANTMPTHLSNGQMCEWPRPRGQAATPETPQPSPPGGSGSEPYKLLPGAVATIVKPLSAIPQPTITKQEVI
Sequence of Estrogen-related receptor gamma (Homo sapiens) (P62508 whole entry, looked up, the tested form may be a part): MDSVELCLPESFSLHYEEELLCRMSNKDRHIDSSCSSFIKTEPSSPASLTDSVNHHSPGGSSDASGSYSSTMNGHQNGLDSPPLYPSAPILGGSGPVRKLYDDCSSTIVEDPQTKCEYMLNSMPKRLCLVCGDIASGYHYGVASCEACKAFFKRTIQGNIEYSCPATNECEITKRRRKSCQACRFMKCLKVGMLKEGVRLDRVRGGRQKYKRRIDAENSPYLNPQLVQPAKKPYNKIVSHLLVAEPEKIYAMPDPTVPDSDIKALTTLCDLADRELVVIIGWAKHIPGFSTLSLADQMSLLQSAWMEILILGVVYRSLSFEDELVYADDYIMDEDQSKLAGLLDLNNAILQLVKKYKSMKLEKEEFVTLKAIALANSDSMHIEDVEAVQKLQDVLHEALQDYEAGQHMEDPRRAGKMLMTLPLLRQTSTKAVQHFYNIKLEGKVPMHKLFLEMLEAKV
Sequence of Oxysterols receptor LXR-beta (Homo sapiens) (P55055 whole entry, looked up, the tested form may be a part): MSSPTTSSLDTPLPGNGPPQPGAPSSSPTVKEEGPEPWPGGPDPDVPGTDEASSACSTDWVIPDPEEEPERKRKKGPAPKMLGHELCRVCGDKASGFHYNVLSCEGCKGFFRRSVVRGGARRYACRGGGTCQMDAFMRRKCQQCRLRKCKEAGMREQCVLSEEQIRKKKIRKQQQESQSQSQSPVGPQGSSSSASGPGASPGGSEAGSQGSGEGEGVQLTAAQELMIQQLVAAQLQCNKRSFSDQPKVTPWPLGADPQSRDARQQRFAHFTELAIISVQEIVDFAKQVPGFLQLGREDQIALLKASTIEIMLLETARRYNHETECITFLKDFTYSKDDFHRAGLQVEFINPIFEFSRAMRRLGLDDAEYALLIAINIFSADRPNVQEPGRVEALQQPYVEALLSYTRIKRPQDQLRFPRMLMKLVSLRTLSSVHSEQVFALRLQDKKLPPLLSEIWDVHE
Sequence of Oxysterols receptor LXR-alpha (Homo sapiens) (Q13133 whole entry, looked up, the tested form may be a part): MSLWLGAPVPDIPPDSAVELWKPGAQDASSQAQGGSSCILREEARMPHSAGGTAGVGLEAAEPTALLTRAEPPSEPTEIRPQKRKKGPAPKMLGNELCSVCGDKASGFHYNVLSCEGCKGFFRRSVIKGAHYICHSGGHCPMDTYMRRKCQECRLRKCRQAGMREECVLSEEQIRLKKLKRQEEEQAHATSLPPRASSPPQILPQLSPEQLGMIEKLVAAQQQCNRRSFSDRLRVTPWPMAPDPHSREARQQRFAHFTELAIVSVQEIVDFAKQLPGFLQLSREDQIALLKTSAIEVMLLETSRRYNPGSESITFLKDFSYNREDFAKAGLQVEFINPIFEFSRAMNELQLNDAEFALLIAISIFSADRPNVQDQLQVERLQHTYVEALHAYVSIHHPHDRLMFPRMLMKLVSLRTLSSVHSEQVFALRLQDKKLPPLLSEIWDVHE
Sequence of Bile acid receptor (Homo sapiens) (Q96RI1 whole entry, looked up, the tested form may be a part): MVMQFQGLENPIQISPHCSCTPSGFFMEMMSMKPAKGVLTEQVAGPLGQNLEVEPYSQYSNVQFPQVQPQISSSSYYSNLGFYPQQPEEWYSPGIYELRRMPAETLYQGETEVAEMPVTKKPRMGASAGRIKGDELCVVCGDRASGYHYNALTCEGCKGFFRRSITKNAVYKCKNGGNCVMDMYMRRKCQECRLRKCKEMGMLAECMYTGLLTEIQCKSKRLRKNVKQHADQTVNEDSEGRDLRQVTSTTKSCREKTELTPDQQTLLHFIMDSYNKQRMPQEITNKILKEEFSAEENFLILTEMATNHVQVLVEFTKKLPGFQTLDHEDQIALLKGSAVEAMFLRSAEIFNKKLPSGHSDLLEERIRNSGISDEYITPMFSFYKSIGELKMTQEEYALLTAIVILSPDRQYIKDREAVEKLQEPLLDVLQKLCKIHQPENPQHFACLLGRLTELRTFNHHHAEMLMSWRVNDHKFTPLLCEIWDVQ
Sequence of X-box-binding protein 1 (Homo sapiens) (P17861 whole entry, looked up, the tested form may be a part): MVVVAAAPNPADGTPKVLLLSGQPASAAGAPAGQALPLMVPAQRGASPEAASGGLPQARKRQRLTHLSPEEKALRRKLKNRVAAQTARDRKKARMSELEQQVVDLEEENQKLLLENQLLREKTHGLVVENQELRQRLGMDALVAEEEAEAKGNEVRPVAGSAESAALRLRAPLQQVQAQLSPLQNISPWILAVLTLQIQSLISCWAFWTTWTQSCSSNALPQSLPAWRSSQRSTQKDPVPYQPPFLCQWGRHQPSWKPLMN
Sequence of Transcriptional activator Myb (Homo sapiens) (P10242 whole entry, looked up): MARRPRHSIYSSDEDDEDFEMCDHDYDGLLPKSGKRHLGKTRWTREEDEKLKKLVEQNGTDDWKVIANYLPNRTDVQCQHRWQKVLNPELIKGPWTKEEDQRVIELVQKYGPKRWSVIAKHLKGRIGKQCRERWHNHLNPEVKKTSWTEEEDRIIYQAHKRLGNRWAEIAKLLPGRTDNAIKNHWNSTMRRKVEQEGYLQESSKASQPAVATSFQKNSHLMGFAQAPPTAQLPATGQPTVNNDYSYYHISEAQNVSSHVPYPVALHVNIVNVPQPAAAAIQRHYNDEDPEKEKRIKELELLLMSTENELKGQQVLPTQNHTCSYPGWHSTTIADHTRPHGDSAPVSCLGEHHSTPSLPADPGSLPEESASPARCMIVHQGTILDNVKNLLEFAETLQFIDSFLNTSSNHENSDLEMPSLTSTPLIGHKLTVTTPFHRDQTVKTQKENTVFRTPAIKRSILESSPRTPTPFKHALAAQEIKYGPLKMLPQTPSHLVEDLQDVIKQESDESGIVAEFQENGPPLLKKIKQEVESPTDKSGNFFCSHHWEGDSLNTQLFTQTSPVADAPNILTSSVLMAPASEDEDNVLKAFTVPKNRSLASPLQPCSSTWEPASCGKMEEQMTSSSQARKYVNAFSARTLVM

O=C(O)CCC(F)(F)C(F)(F)C(F)(F)F
not listed: [16] | [17] | [18] | [19] | [20]
inactive: all other assays above

OCC(O)CC(F)(F)C(F)(F)C(F)(F)C(F)(F)F (stereo not drawn)
active: [16] 70.8 µM
inactive: [1] | [2] | [3] | [4] | [17] | [6] | [18] | [9] | [15]

CC(C)=CCCC(C)O (stereo not drawn)
inactive: [1] | [2] | [3] | [4] | [5] | [6] | [7] | [9] | [15]

C=C(C)CCCC
not listed: [11] | [12] | [14] | [16] | [17] | [18] | [20]
inactive: all other assays above

CC(C)(C)c1cc(CCC(=O)OCC(COC(=O)CCc2cc(C(C)(C)C)c(O)c(C(C)(C)C)c2)(COC(=O)CCc2cc(C(C)(C)C)c(O)c(C(C)(C)C)c2)COC(=O)CCc2cc(C(C)(C)C)c(O)c(C(C)(C)C)c2)cc(C(C)(C)C)c1O
active: [16] 21.8 µM
not listed: [7] | [8] | [9] | [10] | [13] | [17] | [18] | [19]
inactive: all other assays above

CCOC(=O)CCC(C)=O
not listed: [5] | [12] | [14] | [17] | [18] | [20]
inactive: all other assays above

O=S(=O)(OCC(F)(F)F)C(F)(F)C(F)(F)C(F)(F)C(F)(F)F
active: [1] 104 µM | [2] 150 µM | [14] 65.2 µM
not listed: [11] | [16] | [17] | [18]
inactive: all other assays above

O=C(c1ccccc1)c1ccc(Cl)cc1
active: [3] 100 µM | [4] 47.6 µM | [16] 12.1 µM
inactive: [1] | [2] | [5] | [6] | [9] | [20] | [13] | [14] | [15]

O=C=Nc1cccc2c(N=C=O)cccc12
inactive: [1] | [2] | [3] | [4] | [5] | [6] | [19] | [7] | [11] | [15]

CN(N=O)C(=O)N[C@@H]1[C@@H](O)[C@H](O)[C@@H](CO)O[C@@H]1O
not listed: [7] | [8] | [10] | [11] | [14] | [16] | [17] | [18]
inactive: all other assays above
